Sampled rows, rich in hits. Any-hit rate of the full collection: about 3.2%.
DYRK1A inh – Dyrk1A (rat) kinase inhibition. ADP-Glo luminescence, NFATc1 peptide. 310,000 compounds, 0.43% hits. inhibition, % at 12.5 µM. AID 504441. Q63470; in the data active = inhibition above about 50%
esBAF inh – blocks esBAF chromatin remodeling in mouse ES cells | Bmi1-luciferase knock-in reporter, 24 h; 100% = twice the neutral-well signal | AID 602393 | 350,000 compounds, 2% hits | reporter increase, % at 12.5 µM; in the data active = activation above about 40%; inconclusive = no clear call, values can overlap the other calls;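 note: a rise in the Bmi1 reporter signal indicates esBAF inhibition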
Rtt109 Vps75 – C. albicans Rtt109 histone acetyltransferase inhibition | inhibition, % at 34.9 µM | Q5AAJ8 | purified Rtt109/Vps75, ThioGlo CoA-SH fluorescence, 4 h | 330,000 compounds, 0.16% hits;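 active = inhibition of at least 50% in every replicate; inconclusive = best replicate reaches 50% inhibition but some replicates fall short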
Target sequence (Q5AAJ8 whole entry, looked up): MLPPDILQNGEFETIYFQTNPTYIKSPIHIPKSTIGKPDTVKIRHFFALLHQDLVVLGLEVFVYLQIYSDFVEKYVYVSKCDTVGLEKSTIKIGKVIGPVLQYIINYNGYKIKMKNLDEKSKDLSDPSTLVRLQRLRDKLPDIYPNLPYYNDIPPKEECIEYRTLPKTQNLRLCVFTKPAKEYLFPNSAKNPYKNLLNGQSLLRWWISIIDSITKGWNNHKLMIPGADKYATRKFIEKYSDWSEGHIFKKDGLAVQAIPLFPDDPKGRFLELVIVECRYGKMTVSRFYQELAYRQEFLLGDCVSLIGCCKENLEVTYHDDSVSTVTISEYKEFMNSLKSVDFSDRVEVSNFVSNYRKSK
SMARCA2 activ – activators of SMARCA2 function | MG213 cells, MMTV-luciferase reporter, dexamethasone, overnight | 370,000 compounds, 1% hits | activation, % at 9.1 µM; in the data active = activation above about 7.8%
dFosB act – mouse delta FosB homodimer activation. P13346. purified delta FosB, TAMRA-CDK5 oligo fluorescence polarization; percent of positive-control signal above neutral wells. activation, % at 25 µM. 340,000 compounds, 0.99% hits. AID 493131;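 active = mean activation above about 17%, with every replicate also reaching it, limit read from the data, passing the limit was not always enough; inconclusive = only one of the two conditions met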
CDK5 p35 inh – inhibitors of human CDK5/p35 kinase. Q00535+Q15078. Recombinant CDK5/p35, ADP-Glo luminescence, 60 min. inhibition, % at 10 µM. 330,000 compounds, 0.01% hits. AID 488839;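 active = highest replicate inhibition of at least 50% and at least 75% of replicates reaching 50%; inconclusive = only one of the two criteria met; inactive = both criteria failed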
Numbers stand for hits; . = inactive; ? = inconclusive; / = no result shown.

SMILES	DYRK1A inh	esBAF inh	Rtt109 Vps75	SMARCA2 activ	dFosB act	CDK5 p35 inh
C[C@H](CO)N1C[C@H](C)[C@H](CN(C)C(=O)Nc2ccc(F)cc2)Oc2c(NS(=O)(=O)c3ccc(F)cc3)cccc2C1=O	/	.	/	/	/	/
O=C1Nc2cc(C(=O)NCCCN3CCCC3)ccc2S/C1=C\c1ccccc1	.	.	73	.	.	.
Cc1ccc2nc(SCc3nc4ccccc4c(=O)[nH]3)[nH]c2c1	.	51	.	.	.	.
C[C@H]1CN([C@@H](C)CO)C(=O)c2cc(C3=CCCC3)cnc2O[C@H]1CN(C)C(=O)C1CCC1	/	.	/	/	/	/
O=C(Nc1cc(F)ccc1F)N[C@@H]1CC[C@H](CCn2cc(C3CCCCC3)nn2)O[C@@H]1CO	/	.	/	/	/	/
CC(C)NC(=O)Nc1ccc2c(c1)CC(=O)N([C@H](C)CO)C[C@@H](C)[C@@H](CN(C)C)O2	/	.	/	/	/	/
CSc1ccccc1OCc1cc(C(=O)N2CCN(c3ccccc3)CC2C)no1 (stereo unspecified)	.	54	.	.	.	.
CCc1cccc2c(C(=O)COC(=O)c3nccnc3N)c[nH]c12	.	79	.	.	.	.
O=C(NCCC1=CCCCC1)c1cnc2n(c1=O)CCS2	.	46	.	.	.	.
C[C@H]1CN([C@@H](C)CO)C(=O)c2cc(C#CCc3ccccc3)cnc2O[C@@H]1CN(C)C(=O)C1CCOCC1	/	.	/	/	/	/
O=c1c2cc(N3CCOCC3)ccc2[nH]c(=S)n1Cc1ccc(Cl)cc1	.	54	.	.	.	.
C[C@@H]1CN([C@H](C)CO)C(=O)Cc2cc(NC(=O)C3CCCCC3)ccc2O[C@H]1CN(C)C(=O)Nc1ccc2c(c1)OCO2	/	52.1	/	/	/	/
CCOc1ccc(NC(=O)c2cccs2)c([N+](=O)[O-])c1	.	/	.	.	.	.
O=C(C[C@@H]1C=C[C@H](NS(=O)(=O)c2ccccc2)[C@H](CO)O1)N1CCc2ccccc2C1	/	.	/	/	/	/
CN(C)c1ccc(-c2csc(C(C)(O)c3cccc(F)c3)n2)cc1 (stereo unspecified)	/	45	/	.	/	/
COc1ccc(-c2cc(=O)c3ccccc3o2)cc1	.	63	.	.	.	.
Cc1ccc(C(=O)Nc2ccc(N3CCN(S(C)(=O)=O)CC3)cc2)cc1	.	.	.	.	.	.
Cc1ccc(OCc2nc(-c3cccnc3)no2)cc1C	.	37	.	.	.	.
C[C@@H]1CN([C@@H](C)CO)S(=O)(=O)c2ccc(C3=CCCC3)cc2O[C@@H]1CN(C)C	/	.	/	/	/	/
C[C@H](CO)N1C[C@H](C)[C@@H](CN(C)C(=O)Nc2ccc3c(c2)OCO3)Oc2c(NS(=O)(=O)c3ccccc3)cccc2C1=O	.	.	.	.	.	.
Cc1ccc(CNc2ccc(N3CCOCC3)cc2)cc1	.	64	.	.	.	.
COc1cc(/C=N/OCC(=O)NC2CCCCC2C)ccc1OCc1ccc(Cl)cc1 (stereo unspecified)	.	98	.	.	.	.
COc1ccc(C(=O)Nc2nc(CC(=O)NCc3ccc(F)cc3)cs2)cc1	.	50	.	.	.	.
C[C@@H]1CN([C@@H](C)CO)C(=O)c2cccc(NC(=O)Nc3ccc4c(c3)OCO4)c2O[C@@H]1CN(C)S(=O)(=O)c1ccccc1	/	.	/	/	/	/
O=C(NNC(=S)Nc1ccccc1)c1ccc(O)cc1	.	78	.	.	.	.
SMILES	DYRK1A inh	esBAF inh	Rtt109 Vps75	SMARCA2 activ	dFosB act	CDK5 p35 inh
COc1ccc(S(=O)(=O)N(C)C[C@H]2OCCCC[C@@H](C)Oc3ccc(NS(=O)(=O)c4cn(C)cn4)cc3C(=O)N([C@@H](C)CO)C[C@@H]2C)cc1	/	.	/	/	/	/
CCN(CC)c1ccc2cc(C(C)=O)c(=O)oc2c1	.	/	.	.	.	.
Cc1ccc2c(c1)COc1c3ccc(C(=O)NC(C)C)cc3nn1-2	.	84	.	.	.	.
S=C(NCc1ccccc1)Nc1ccc(Oc2ccccc2)cc1	/	.	.	.	.	.
O=C(NCc1ccccc1)[C@@H]1[C@@H](CO)[C@@H]2Cn3c(ccc(-c4cccc(F)c4)c3=O)[C@H]1N2	/	.	/	/	/	/
CCOc1ccc(Nc2nc3ccccc3n2C)cc1	.	52	.	.	.	.
CO[C@@H]1CN(C)C(=O)c2cc(NS(=O)(=O)Cc3ccccc3)ccc2OC[C@@H](C)NC[C@H]1C	/	.	/	/	/	/
Cc1ccc(-c2nc3ccc(Cl)cn3c2Cc2cccc(F)c2)cc1	/	50	/	.	/	/
CCOc1ccc(N/C=C/C(=O)c2ccc(OC)cc2)c([N+](=O)[O-])c1	.	72.6	.	.	.	.
O=[N+]([O-])c1cccc(-c2nnn(C34CC5CC(CC(C5)C3)C4)n2)c1	.	50	.	.	.	.
O=C(O)CCc1ccc(-c2ccccc2)o1	.	.	78.0	.	.	.
Cc1cc(NC(=O)COC(=O)COc2ccc(C(=O)c3ccccc3)cc2)no1	.	.	.	.	.	.
COc1ccc(N=c2cc(-c3ccc(O)cc3)oc3ccccc23)cc1	.	/	/	.	42	.
NS(=O)(=O)c1ccc(CCNC(=O)CSc2nc3ccsc3c(=O)n2Cc2ccccn2)cc1	/	.	/	.	/	/
COCC(=O)Nc1ccc2c(c1)C(=O)N(C)C[C@H](OC)[C@H](C)CN(C(C)=O)[C@@H](C)CO2	/	.	/	/	/	/
Cc1ccc(-c2nc3ccc(Cl)cn3c2Cc2ccsc2)cc1	/	.	/	.	/	/
COC(=O)c1cccc(NC(=O)NC(=O)c2ccccc2Cl)c1	.	/	.	.	.	.
C[C@@H]1CN([C@H](C)CO)C(=O)CCCn2cc(nn2)CO[C@@H]1CN(C)C(=O)C1CCCCC1	/	.	/	/	/	/
CCC(C)C(=O)Nc1cc(Cl)ccc1C(=O)O (stereo unspecified)	.	/	.	.	.	.
Cc1ccc(-c2nc(C#N)c(NCc3ccco3)o2)cc1	.	73	.	.	.	.
O=C(Nc1ccc(C(=O)c2ccccc2)cc1)c1ccccc1	.	61	.	.	.	.
O=C(Nc1ccc(F)cc1)Nc1ccccc1F	.	74.4	/	.	.	.
Cc1ccc(CNC(=O)NC2CCCCC2)cc1	.	/	.	.	.	/
CCOc1cc(C2Nc3cccc4cccc(c34)N2)ccc1O	.	/	.	/	32	.
Cn1cc(Cl)c(C(=O)OCC(=O)Nc2nc(-c3ccc(Br)cc3)cs2)n1	.	61	.	.	.	.
COc1ccccc1CNC(=O)C[C@H]1CC[C@H]2[C@@H](COc3ccc(NC(C)=O)cc3C(=O)N2C)O1	/	.	/	/	/	/
CC(C)C(C(=O)Nc1cccnc1)N1C(=O)c2ccccc2C1=O (stereo unspecified)	.	.	53	.	.	.
Cc1ccc(-c2ccc3c(c2)O[C@H](CN(C)S(C)(=O)=O)[C@@H](C)CN([C@H](C)CO)S3(=O)=O)cc1	/	.	/	/	/	/
Cc1nn(-c2ccccc2)c2sc(C(=O)NC3CC3)cc12	.	47	.	.	.	.

Source: PubChem (several laboratories)
